{
  "source": "PubChem BioAssay (Tox21)",
  "note": "Records with an inconclusive call do not appear. Entries that show only a call come without a potency. Active and inactive are the calls of the source. The call rests on the fitted dose curve; in most records, active means well fitted cell-killing curve with a large enough effect in the repeat runs; inconclusive means weak or mixed curves, or effect the other way; inactive means no such curve, though single readings can be large or run the other way.",
  "data": [
    {"experiment": "qHTS assay for small molecule activators of the heat shock response signaling pathway - cell viability counter screen (AID 743209); further: nearly all actives have a fitted effect of over 50% in size", "conditions": "HSE-bla HeLa viability, CellTiter-Glo luminescence, 5 h; series mostly up to 62.6 µM", "text": "U.S. Tox21 Program National Center for Advancing Translational Sciences [NCATS] NIH Chemical Genomics Center [NCGC] U.S. Environmental Protection Agency [EPA] National Institutes of Environmental Health Sciences [NIEHS] National Toxicology Program [NTP] U.S. Food and Drug Administration [FDA] Tox21 Assay Overview: Various chemicals, environmental and physiological stress conditions may lead to the activation of heat shock response/ unfolded protein response (HSR/UPR). There are three heat shock transcription factors (HSFs) (HSF-1, -2, and -4) mediating transcriptional regulation of the human HSR. To identify the compounds that activate HSR signaling, HSE-bla HeLa cell line (Invitrogen, Carlsbad, CA, USA) containing a beta-lactamase reporter gene under the control of the heat shock response elements was used to screen Tox21 10K compound library. The cytotoxicity of the Tox21 compound library against the HSE-bla HeLa cell line was tested in parallel by measuring the cell viability using CellTiter-Glo assay (Promega, Madison, WI) in the same wells.\nTox21 Assay Protocol Summary: The CellSensor HSE-bla HeLa cells (Invitrogen, Carlsbad, CA, USA) were dispensed at 1500 cells/6uL/well into 1536-well black wall/clear bottom plates using a Multidrop combi (Thermo Fisher Scientific, Waltham, MA) dispenser. After the assay plates were incubated at 37 C and 5% CO2 overnight, 23 nL of compounds dissolved in DMSO, positive controls or DMSO only was transferred to the assay plate by a Pintool station (Kalypsys, San Diego, CA). The plates were incubated at 37 C for 5 h. After 1 uL of LiveBLAzerTM B/G FRET substrate was added using a Flying Reagent Dispenser (FRD, Beckman Coulter, Indianapolis, IN, USA), the plates were incubated at room temperature for 2.5 h, and fluorescence intensity was measured by an Envision plate reader (PerkinElmer, Shelton, CT). For cell viability readout that measures cytotoxicity, 3 ul/well of CellTiter-Glo reagent was added into the assay plates using a FRD. After 30 min incubation at room temperature, the luminescence intensity in the plates was measured using a ViewLux (PerkinElmer) plate reader.", "values": [
      {"smiles": "Nc1cccc(Cl)c1", "Potency": "inactive"},
      {"smiles": "N#Cc1ccccn1", "Potency": "inactive"},
      {"smiles": "Cl[C@H]1OCCO[C@@H]1Cl", "Potency": "inactive"},
      {"smiles": "CCNc1nc(Cl)nc(NC(C)C)n1", "Potency": "inactive"},
      {"smiles": "OC[C@@H](O)[C@H]1O[C@@H]2O[C@H](C(Cl)(Cl)Cl)O[C@@H]2[C@H]1O", "Potency": "inactive"},
      {"smiles": "Cl/C=C/Cl", "Potency": "inactive"},
      {"smiles": "COC(C)(C)CCCC(C)C/C=C/C(C)=C/C(=O)OC(C)C", "note": "(stereo not given)", "Potency": "inactive"},
      {"smiles": "CC(C)c1cccc(C(C)C)c1O", "Potency": "inactive"},
      {"smiles": "Cc1cccc(C)c1N", "Potency": "inactive"},
      {"smiles": "CNC(=O)Oc1cccc2ccccc12", "Potency": "inactive"},
      {"smiles": "Cc1cccc(N)c1", "Potency": "inactive"},
      {"smiles": "Cc1cc(Cl)ccc1OC(C)C(=O)O", "note": "(stereo not given)", "Potency": "inactive"},
      {"smiles": "Cc1ccc(O)c(C)c1", "Potency": "inactive"},
      {"smiles": "COc1cc(-c2ccc(N)c(OC)c2)ccc1N", "Potency": "inactive"},
      {"smiles": "COC(=O)Nc1cccc(OC(=O)Nc2cccc(C)c2)c1", "Potency": "inactive"},
      {"smiles": "Cc1ccccc1N", "Potency": "inactive"},
      {"smiles": "Cc1ccc(N)cc1", "Potency": "inactive"},
      {"smiles": "CCCCC(CC)C(=O)Cl", "note": "(stereo not given)", "Potency": "inactive"},
      {"smiles": "Cc1ccc(N=C=O)cc1N=C=O", "Potency": "inactive"},
      {"smiles": "CN1C(=O)CCS(=O)(=O)C1c1ccc(Cl)cc1", "note": "(stereo not given)", "Potency": "inactive"},
      {"smiles": "c1ccc2c(c1)CCCC2", "Potency": "inactive"},
      {"smiles": "CC12CC1(C)C(=O)N(c1cc(Cl)cc(Cl)c1)C2=O", "note": "(stereo not given)", "Potency": "inactive"},
      {"smiles": "O=C(O)CCCc1ccc(N(CCCl)CCCl)cc1", "Potency": "inactive"},
      {"smiles": "FC(F)(F)c1ccc(Cl)cc1", "Potency": "inactive"},
      {"smiles": "O=P1(NCCCl)OCCCN1CCCl", "note": "(stereo not given)", "Potency": "inactive"},
      {"smiles": "COP(=S)(OC)Oc1ccc(SC)c(C)c1", "Potency": "inactive"},
      {"smiles": "OCC(O)CCl", "note": "(stereo not given)", "Potency": "inactive"},
      {"smiles": "Nc1cc(Cl)cc(Cl)c1", "Potency": "inactive"},
      {"smiles": "OCCCCO", "Potency": "inactive"},
      {"smiles": "CCSC(=O)N1CCCCCC1", "Potency": "inactive"},
      {"smiles": "O=C(O)C1C(C(=O)O)C2(Cl)C(Cl)=C(Cl)C1(Cl)C2(Cl)Cl", "note": "(stereo not given)", "Potency": "inactive"},
      {"smiles": "CNCC(O)c1ccc(O)cc1", "note": "(stereo not given)", "Potency": "inactive"},
      {"smiles": "O=C(O)COc1ccccc1", "Potency": "inactive"},
      {"smiles": "CCOC(=O)CC(SP(=O)(OC)OC)C(=O)OCC", "note": "(stereo not given)", "Potency": "inactive"},
      {"smiles": "Nc1ccc([As](=O)(O)O)cc1", "Potency": "inactive"},
      {"smiles": "CC[N+](=O)[O-]", "Potency": "inactive"},
      {"smiles": "NNc1ccccc1", "Potency": "inactive"},
      {"smiles": "O=[N+]([O-])c1cc([As](=O)(O)O)ccc1O", "Potency": "inactive"},
      {"smiles": "CC(=O)/C=C/c1ccccc1", "Potency": "inactive"},
      {"smiles": "CN(C)C(=O)Nc1cccc(C(F)(F)F)c1", "Potency": "inactive"}
    ]}
  ]
}
